Assay results reported in the supplement of paper PMC5662767.
Counter-ions that a name gives are not always drawn.

tested on: Drosophila S2 cl14 SmoIP sensor cells; assay: normalized SmoIP GFP fluorescence (untreated unstimulated = 0%, untreated Hh-stimulated = 100%); higher = more Smo activation sensor fluorescence; conditions: stimulation: Hh conditioned medium (+Hh); compound concentration: 2 uM; 24 h
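Further: flow cytometry read-out as median GFP intensity of gated cells, compounds added 30 min before Hh-conditioned or mock medium, mock-treated cells serving as unstimulated baseline.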

| SMILES | normalized SmoIP GFP fluorescence |
| --- | --- |
| COc1ccccc1N1CCN(CCCNc2cc(=O)n(C)c(=O)n2C)CC1 [urapidil-hydrochloride] | 110% |
| CCCCOc1ccc(C(=O)Nc2ccc(F)cc2F)cc1 | 99.9% |
| COc1cc2ncnc(Nc3ccc(F)c(Cl)c3)c2cc1NC(=O)/C=C/CN1CCCCC1 | 163% |
| COc1ccc2cc(CCC(C)=O)ccc2c1 [nabumetone] | 103% |
| CN[C@H]1CC[C@@H](c2ccc(Cl)c(Cl)c2)c2ccccc21 [sertraline-hcl] | 108% |
| CN(c1ncccc1CNc1nc(Nc2ccc3c(c2)CC(=O)N3)ncc1C(F)(F)F)S(C)(=O)=O | 196% |
| NC(=O)c1cnc(N[C@@H]2CCCC[C@@H]2N)nc1Nc1cccc(-n2nccn2)c1 | 166% |
| CCOc1cc(N)c(Cl)cc1C(=O)NCC1CN(Cc2ccc(F)cc2)CCO1 (stereo not drawn) [Mosapride-citrate] | 103% |
| COc1cc(NC(=O)c2ccc(-c3ccc(Cl)cc3)o2)cc(OC)c1 | 115% |
| COc1cc(CCc2cc(NC(=O)c3ccc(N4CC(C)NC(C)C4)cc3)n[nH]2)cc(OC)c1 (stereo not drawn) | 114% |
| COc1cc2nc(N3CCCN(C)CC3)nc(NC3CCN(Cc4ccccc4)CC3)c2cc1OC | 109% |
| CN1CCc2nc(C(=O)N[C@@H]3C[C@@H](C(=O)N(C)C)CC[C@@H]3NC(=O)C(=O)Nc3ccc(Cl)cn3)sc2C1 [edoxaban] | 106% |
| O=C(O)c1ccc(C=C2SC(=S)N(c3cccc(C(F)(F)F)c3)C2=O)cc1 [cftrinh-172] | 121% |
| Nc1ccc(-c2ccc3ncc4ccc(=O)n(-c5cccc(C(F)(F)F)c5)c4c3c2)cn1 [torin-2] | 59.5% |
| Cn1cnc(N)c2ncnc1-2 [3-methyladenine] | 111% |
| Oc1ccc(/C=C/c2cc(O)cc(O)c2)cc1 [Resveratrol] | 104% |
| CC(=O)OCC(=O)NCCCOc1cccc(CN2CCCCC2)c1 [roxatidine-acetate-hcl] | 142% |
| COC(=O)N1CCN(Cc2cccc(NC(=O)Nc3ccc(C)nc3)c2F)CC1 | 125% |
| Cc1cccc(Nc2cc(Cl)nc(SCC(=O)O)n2)c1C | 93.8% |
| Oc1cccc(-c2nc(N3CCOCC3)c3oc4ncccc4c3n2)c1 | 85.1% |

| SMILES | normalized SmoIP GFP fluorescence |
| --- | --- |
| CO[C@H]1C[C@@H]2CC[C@@H](C)[C@@](O)(O2)C(=O)C(=O)N2CCCC[C@H]2C(=O)O[C@H]([C@H](C)C[C@@H]2CC[C@@H](OCCO)[C@H](OC)C2)CC(=O)[C@H](C)/C=C(\C)[C@@H](O)[C@@H](OC)C(=O)[C@H](C)C[C@H](C)/C=C/C=C/C=C/1C [Everolimus(RAD001)] | 32.9% |
| Cc1cccc(-c2[nH]ncc2-c2ccc3ncccc3n2)n1 [repsox] | 109% |
| Cc1cc(OCCCS(C)(=O)=O)cc(C)c1-c1cccc(COc2ccc3c(c2)OC[C@H]3CC(=O)O)c1 | 120% |
| COc1cc(Br)c(Nc2nc(-c3c(C)nc4ncccn34)cs2)c(Br)c1 | 110% |
| Cn1cnc2c(F)c(Nc3ccc(Br)cc3Cl)c(C(=O)NOCCO)cc21 | 126% |
| CCCC(CCC)C(=O)O [Divalproex-sodium] | 134% |
| CS(=O)(=O)Nc1ccc([N+](=O)[O-])cc1Oc1ccccc1 [nimesulide] | 109% |
| Cc1cc(Nc2nc(N[C@@H](C)c3ccc(F)cc3)c(C#N)cc2F)n[nH]1 | 109% |
| C#Cc1cccc(Nc2ncnc3cc(OC)c(OCCCCCCC(=O)NO)cc23)c1 | 128% |
| CC(C)NC[C@@H](C(=O)N1CCN(c2ncnc3c2[C@H](C)C[C@H]3O)CC1)c1ccc(Cl)cc1 | 103% |
| Cc1ccccc1-n1c(Cn2nc(-c3cccc(O)c3)c3c(N)ncnc32)nc2cccc(C)c2c1=O | 101% |
| c1ccc2c(CC3=NCCN3)cccc2c1 [Naphazoline-hydrochloride-Naphcon] | 118% |
| CCCCCCCCOc1ccccc1C(=O)Nc1ccc(C(=O)OCC[N+](C)(CC)CC)cc1 [otilonium-bromide] | 109% |
| COc1ccc2cccc(CCNC(C)=O)c2c1 [Agomelatine] | 102% |
| COc1ccc(C2CNC(=O)C2)cc1OC1CCCC1 (stereo not drawn) [Rolipram] | 92.5% |
| CC(=O)c1c(C)c2cnc(Nc3ccc(N4CCNCC4)cn3)nc2n(C2CCCC2)c1=O | 150% |
| CCN(CC)CC#CCOC(=O)C(O)(c1ccccc1)C1CCCCC1 (stereo not drawn) [oxybutynin-chloride] | 108% |
| CC/C(=C(\c1ccccc1)c1ccc(OCCN(C)C)cc1)c1ccccc1 [Tamoxifen-Citrate(Nolvadex)] | 112% |
| O=C(/C=C/c1ccc(O)c(O)c1)OCCc1ccccc1 [caffeic-acid-phenethyl-ester] | 114% |

same assay, conditions: stimulation: mock conditioned medium (-Hh); compound concentration: 2 uM; 24 h

| SMILES | normalized SmoIP GFP fluorescence |
| --- | --- |
| COc1ccccc1N1CCN(CCCNc2cc(=O)n(C)c(=O)n2C)CC1 [urapidil-hydrochloride] | -7.96% |
| CCCCOc1ccc(C(=O)Nc2ccc(F)cc2F)cc1 | -2.08% |
| COc1cc2ncnc(Nc3ccc(F)c(Cl)c3)c2cc1NC(=O)/C=C/CN1CCCCC1 | 12.5% |
| COc1ccc2cc(CCC(C)=O)ccc2c1 [nabumetone] | -2.2% |
| CN[C@H]1CC[C@@H](c2ccc(Cl)c(Cl)c2)c2ccccc21 [sertraline-hcl] | 2.46% |
| CN(c1ncccc1CNc1nc(Nc2ccc3c(c2)CC(=O)N3)ncc1C(F)(F)F)S(C)(=O)=O | 39.3% |
| NC(=O)c1cnc(N[C@@H]2CCCC[C@@H]2N)nc1Nc1cccc(-n2nccn2)c1 | 24.4% |
| CCOc1cc(N)c(Cl)cc1C(=O)NCC1CN(Cc2ccc(F)cc2)CCO1 (stereo not drawn) [Mosapride-citrate] | -4.68% |
| COc1cc(NC(=O)c2ccc(-c3ccc(Cl)cc3)o2)cc(OC)c1 | -1.97% |
| COc1cc(CCc2cc(NC(=O)c3ccc(N4CC(C)NC(C)C4)cc3)n[nH]2)cc(OC)c1 (stereo not drawn) | 2.97% |
| COc1cc2nc(N3CCCN(C)CC3)nc(NC3CCN(Cc4ccccc4)CC3)c2cc1OC | 1.61% |
| CN1CCc2nc(C(=O)N[C@@H]3C[C@@H](C(=O)N(C)C)CC[C@@H]3NC(=O)C(=O)Nc3ccc(Cl)cn3)sc2C1 [edoxaban] | -1.34% |
| O=C(O)c1ccc(C=C2SC(=S)N(c3cccc(C(F)(F)F)c3)C2=O)cc1 [cftrinh-172] | 2.24% |
| Nc1ccc(-c2ccc3ncc4ccc(=O)n(-c5cccc(C(F)(F)F)c5)c4c3c2)cn1 [torin-2] | -9.64% |
| Cn1cnc(N)c2ncnc1-2 [3-methyladenine] | -4.89% |
| Oc1ccc(/C=C/c2cc(O)cc(O)c2)cc1 [Resveratrol] | -4.25% |
| CC(=O)OCC(=O)NCCCOc1cccc(CN2CCCCC2)c1 [roxatidine-acetate-hcl] | -6.97% |
| COC(=O)N1CCN(Cc2cccc(NC(=O)Nc3ccc(C)nc3)c2F)CC1 | -11.4% |
| Cc1cccc(Nc2cc(Cl)nc(SCC(=O)O)n2)c1C | -14.3% |
| Oc1cccc(-c2nc(N3CCOCC3)c3oc4ncccc4c3n2)c1 | 4.26% |

| SMILES | normalized SmoIP GFP fluorescence |
| --- | --- |
| CO[C@H]1C[C@@H]2CC[C@@H](C)[C@@](O)(O2)C(=O)C(=O)N2CCCC[C@H]2C(=O)O[C@H]([C@H](C)C[C@@H]2CC[C@@H](OCCO)[C@H](OC)C2)CC(=O)[C@H](C)/C=C(\C)[C@@H](O)[C@@H](OC)C(=O)[C@H](C)C[C@H](C)/C=C/C=C/C=C/1C [Everolimus(RAD001)] | -10.1% |
| Cc1cccc(-c2[nH]ncc2-c2ccc3ncccc3n2)n1 [repsox] | -0.378% |
| Cc1cc(OCCCS(C)(=O)=O)cc(C)c1-c1cccc(COc2ccc3c(c2)OC[C@H]3CC(=O)O)c1 | -6.79% |
| COc1cc(Br)c(Nc2nc(-c3c(C)nc4ncccn34)cs2)c(Br)c1 | 5.12% |
| Cn1cnc2c(F)c(Nc3ccc(Br)cc3Cl)c(C(=O)NOCCO)cc21 | 42.9% |
| CCCC(CCC)C(=O)O [Divalproex-sodium] | -10.4% |
| CS(=O)(=O)Nc1ccc([N+](=O)[O-])cc1Oc1ccccc1 [nimesulide] | -4.35% |
| Cc1cc(Nc2nc(N[C@@H](C)c3ccc(F)cc3)c(C#N)cc2F)n[nH]1 | -9.04% |
| C#Cc1cccc(Nc2ncnc3cc(OC)c(OCCCCCCC(=O)NO)cc23)c1 | 29.7% |
| CC(C)NC[C@@H](C(=O)N1CCN(c2ncnc3c2[C@H](C)C[C@H]3O)CC1)c1ccc(Cl)cc1 | -1.12% |
| Cc1ccccc1-n1c(Cn2nc(-c3cccc(O)c3)c3c(N)ncnc32)nc2cccc(C)c2c1=O | -5.98% |
| c1ccc2c(CC3=NCCN3)cccc2c1 [Naphazoline-hydrochloride-Naphcon] | -11.6% |
| CCCCCCCCOc1ccccc1C(=O)Nc1ccc(C(=O)OCC[N+](C)(CC)CC)cc1 [otilonium-bromide] | -1.85% |
| COc1ccc2cccc(CCNC(C)=O)c2c1 [Agomelatine] | 5.66% |
| COc1ccc(C2CNC(=O)C2)cc1OC1CCCC1 (stereo not drawn) [Rolipram] | -1.88% |
| CC(=O)c1c(C)c2cnc(Nc3ccc(N4CCNCC4)cn3)nc2n(C2CCCC2)c1=O | 3.72% |
| CCN(CC)CC#CCOC(=O)C(O)(c1ccccc1)C1CCCCC1 (stereo not drawn) [oxybutynin-chloride] | -1.12% |
| CC/C(=C(\c1ccccc1)c1ccc(OCCN(C)C)cc1)c1ccccc1 [Tamoxifen-Citrate(Nolvadex)] | -6.61% |
| O=C(/C=C/c1ccc(O)c(O)c1)OCCc1ccccc1 [caffeic-acid-phenethyl-ester] | 71.8% |
